ADAM10 inh = inhibitors of human ADAM10 | recombinant ADAM10, EDANS/DABCYL FRET peptide cleavage, 3 h | AID 720582 | O14672 | inhibition, % at 7 µM | actives 0.62% (n = 370,000);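 active = inhibition above a per-campaign cutoff equal to the mean of compounds falling between control-based bounds plus 3 SD, cut at about 20% in these data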;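 also: 0% = DMSO wells while the 100% control is not disclosed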
PLC-beta3 inh = blocks human PLC-beta3 enzyme activity; actives 0.18% (n = 370,000); Purified PLC-beta3, fluorogenic substrate, fluorescence; Q01970; AID 720704; inhibition, % at 12.2 µM; in the data active = inhibition above about 11%;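 also: 0% = median of compound wells on plate and 100% = full blocker control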
PLC-gamma1 inh = inhibitors of human phospholipase C gamma1; P19174; purified PLC-gamma1, fluorogenic substrate, fluorescence; inhibition, % at 12.2 µM; actives 0.84% (n = 370,000); AID 720700
Target sequence (P19174 whole entry, looked up): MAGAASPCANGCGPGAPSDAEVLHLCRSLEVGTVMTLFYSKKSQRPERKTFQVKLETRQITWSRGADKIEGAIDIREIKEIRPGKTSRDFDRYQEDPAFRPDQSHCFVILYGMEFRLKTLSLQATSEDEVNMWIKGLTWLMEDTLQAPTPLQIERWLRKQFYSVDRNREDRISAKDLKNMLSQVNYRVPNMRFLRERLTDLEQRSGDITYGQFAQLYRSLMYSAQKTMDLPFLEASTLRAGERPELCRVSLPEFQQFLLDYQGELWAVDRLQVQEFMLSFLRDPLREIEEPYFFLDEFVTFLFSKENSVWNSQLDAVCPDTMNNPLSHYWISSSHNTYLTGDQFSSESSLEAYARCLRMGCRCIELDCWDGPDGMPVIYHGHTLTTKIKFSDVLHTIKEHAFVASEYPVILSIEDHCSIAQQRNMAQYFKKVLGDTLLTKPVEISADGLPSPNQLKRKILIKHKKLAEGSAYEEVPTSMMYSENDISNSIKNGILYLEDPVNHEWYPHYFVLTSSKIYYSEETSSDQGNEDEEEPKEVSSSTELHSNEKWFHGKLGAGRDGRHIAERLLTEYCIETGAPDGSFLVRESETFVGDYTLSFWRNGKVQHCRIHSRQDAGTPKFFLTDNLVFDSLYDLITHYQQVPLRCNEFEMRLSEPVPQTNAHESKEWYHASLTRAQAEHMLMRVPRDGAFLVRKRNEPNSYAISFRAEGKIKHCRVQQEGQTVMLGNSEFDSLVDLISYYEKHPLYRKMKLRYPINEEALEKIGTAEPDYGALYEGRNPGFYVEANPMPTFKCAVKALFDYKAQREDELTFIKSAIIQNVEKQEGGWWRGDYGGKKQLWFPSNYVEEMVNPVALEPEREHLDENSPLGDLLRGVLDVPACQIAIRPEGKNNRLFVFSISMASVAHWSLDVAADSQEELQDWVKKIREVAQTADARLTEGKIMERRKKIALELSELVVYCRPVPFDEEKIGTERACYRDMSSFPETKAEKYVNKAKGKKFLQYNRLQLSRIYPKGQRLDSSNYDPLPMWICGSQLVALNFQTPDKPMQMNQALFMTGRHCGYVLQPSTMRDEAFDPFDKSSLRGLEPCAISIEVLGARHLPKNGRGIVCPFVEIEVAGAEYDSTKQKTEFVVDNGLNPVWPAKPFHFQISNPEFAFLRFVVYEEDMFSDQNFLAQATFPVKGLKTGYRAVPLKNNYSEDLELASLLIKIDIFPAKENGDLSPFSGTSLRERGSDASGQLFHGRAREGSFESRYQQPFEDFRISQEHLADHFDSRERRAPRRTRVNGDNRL
ADAM17 inh = inhibits human ADAM17. inhibition, % at 6.95 µM. P78536. actives 0.83% (n = 370,000). recombinant ADAM17, EDANS/DABCYL FRET peptide cleavage;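 active = inhibition above the mean of compounds lying between control limits plus 3 SD, set per campaign, cut at about 8.5% in these data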;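 also: 0% = DMSO-only wells as the low control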
proKLK7 act = activators of human kallikrein-7 zymogen | purified proKLK7, EDANS-DABCYL substrate fluorescence; 100% is mature enzyme control, 0% vehicle | P49862 | activation, % at 7 µM | actives 0.9% (n = 370,000);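 active = activation above the mean of all tested compounds plus 3 SD, computed per campaign excluding outliers beyond control limits, cut at about 13% in these data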
PLCgamma1 ctr = PLC-gamma1 inhibition, counter-screen for PLC-beta3 hits. shares compounds with PLC-gamma1 inh. purified PLC-gamma1, fluorogenic substrate, fluorescence. inhibition, % at 12.3 µM. actives 3.1% (n = 3,300). AID 743258
PLCbeta3 conf = confirmation of human PLC-beta3 inhibitors; inhibition, % at 12.3 µM; purified PLC-beta3, fluorogenic substrate fluorescence; shares compounds with PLC-gamma1 inh; actives 1% (n = 3,300); in the data active = inhibition above about 11%
* hit, by the source's call; i = inactive; . = not tested or not shown. Sampled rows, rich in hits. Any-hit rate of the full collection: about 2.9%. Rule as the data show it, unless noted: active = inhibition above about 9.5%; inactive = the rest.

SMILES	ADAM10 inh	PLC-beta3 inh	PLC-gamma1 inh	ADAM17 inh	proKLK7 act	PLCgamma1 ctr	PLCbeta3 conf
C=C(C)COc1ccc(-c2[nH]ncc2Oc2ccccc2OCC)c(O)c1	-2	2	-1	-5	1	.	.
COc1cc(-c2nnc(SCC(=O)N3C(C)CCCC3C)o2)cc(OC)c1OC (stereo not given)	-1	1	-1	1	0	.	.
CN(CCC1CCOCC1)C(=O)C1CCC(=O)N(CCc2ccccc2)C1 (stereo not given)	-8	1	9.7*	0	-1	0	-51
Cc1ccc(NC(=O)c2ccc3c(c2)CCN3S(C)(=O)=O)cc1	-2	-4	-3	-1	0	.	.
Cc1cc(C)nc(SCCn2c(N3CCCCC3)nc3c2c(=O)n(C)c(=O)n3C)n1	-2	8	9.6*	-3	-1	-3	-1
CCCCCN1CCCCC(NC(=O)C(C)(C)C)C1=O (stereo not given)	-7	2	1	-5	0	.	.
COc1ccc(NC(=O)Cc2csc(NC(=O)Nc3ccccc3OC)n2)c(OC)c1	18	-7	2	4	1	.	.
CN(Cc1cn(-c2ccccc2)nc1-c1cc2ccccc2o1)C(=O)CCC(=O)O	-128	0	10*	-38	1	-6	-3
COc1ccc(NC(=O)NC2(C)CCS(=O)(=O)C2)cc1 (stereo not given)	-12	-4	12*	7	0	-3	0
CN1CCN(c2nc3c(c(=O)[nH]c(=O)n3C)n2CC(N)=O)CC1	8	8	14*	6	0	-5	-2
COC(=O)C1CN(C2CCCC2)CCS(=O)(=O)N1Cc1ccc(F)cc1 (stereo not given)	1	2	2	-3	0	.	.
O=C1C(=O)c2cccnc2-c2ncccc21	2	9	53*	-2	1	51*	8
CN(C)C(CNC(=O)c1c(F)cccc1Cl)c1ccco1 (stereo not given)	-12	-5	11*	4	-1	-6	-2
Cc1ccc(OC(=O)CCS(=O)(=O)c2ccc(C)cc2)cc1	5	-2	2	1	0	.	.
COc1ccc(N2CCN(C(=O)CCCn3c(=O)[nH]c4cc(Cl)ccc4c3=O)CC2)cc1	5	7	11*	6	0	-12	-8
CCCCCCN1CCS(=O)(=O)N(Cc2ccc(C)cc2)C(C(=O)OC)C1 (stereo not given)	0	0	-1	2	0	.	.
COc1ccc(C(=O)Nc2cc(C)nc3ccccc23)cc1OC	12	2	10*	7	0	-6	-2
COc1ccc(S(=O)(=O)N2CCCCCC2)cc1C(=O)N(C)CC(=O)Nc1ccccc1Br	-10	-4	10*	-1	0	0	1
O=C(Nc1nc(-c2ccc3c(c2)OCCO3)cs1)c1ccco1	1	-23	-11	-1	0	.	.
O=c1cc(-c2ccc(F)cc2)oc2ccccc12	-6	0	0	-3	0	.	.
O=C1CN(C(=O)c2ccccc2[N+](=O)[O-])C(c2ccccc2)c2cc(Br)ccc2N1 (stereo not given)	4	-5	9.7*	1	0	-3	-9
O=C(NNC(=O)C12CC3CC(CC(C3)C1)C2)c1cnccn1	4	4	11*	2	0	-5	0
COc1ccc(S(=O)(=O)Nc2c(C)nc3nc(C)[nH]n3c2=O)cc1	5	8	11*	3	0	-8	-2
CCOC(=O)CC[C@@H]1CC[C@]2(CCCN(C(=O)C3CCCC3)C2)O1	-4	-2	-1	-1	1	.	.
O=C(NCc1cccs1)NC1CCCCC1	9	8	9.8*	5	0	-3	2
SMILES	ADAM10 inh	PLC-beta3 inh	PLC-gamma1 inh	ADAM17 inh	proKLK7 act	PLCgamma1 ctr	PLCbeta3 conf
CN(C)c1nc(SCCOC(=O)COc2ccc(Cl)cc2Cl)nc(N(C)C)n1	14	2	9.9*	5	0	-8	-6
COC(=O)[C@]1(C#N)CC(=O)N(c2ccccc2)[C@@H]1c1ccccc1	2	-1	-1	1	0	.	.
O=C(CSc1nnc(-c2ccc(Br)cc2)n1C1CCCCC1)N1CCCC1	12	6	16*	7	0	-4	-2
CCCN(C(=O)CCNC(=O)Cn1cnc2ccccc2c1=O)c1cccc(C)c1	-8	-3	11*	-3	0	-4	-4
Cn1cc(Br)c(C(=O)NNC(=O)c2ccc(Cl)cc2)n1	3	9	2	1	1	.	.
COc1ccc(CCNC(=O)c2c(O)c3c([nH]c2=O)CCCC3)cc1	4	9	11*	5	0	-4	-4
Cc1ccc(CN2CCN(/N=C/c3ccc(C(F)(F)F)cc3)CC2)cc1	4	10	10*	5	1	-4	-1
COc1ccc(S(=O)(=O)N2CCCCCC2)cc1C(=O)N(C)CC(=O)Nc1c(Cl)cccc1Cl	-14	2	9.7*	1	0	-2	3
O=c1c(=O)n(O)c2ccccc2n1O	6	-1	13*	-3	0	-6	-2
O=C(CSCC(=O)N1CCOCC1)Nc1ccccc1	11	5	11*	6	-1	-8	-2
Clc1ccc([C@H]2OC[C@@]3(CNC4CCCCC4)CS[C@H](c4ccc(Cl)cc4)N23)cc1	10	2	1	2	-1	.	.
O=C(NCC(=O)N1CCc2ccccc2C1)c1ccc(Cl)cc1Cl	-1	2	12*	7	0	-8	-3
CN(Cc1c(O)ccc2c1oc(=O)c1ccccc12)C1CCCCC1	-34	-356	-245	-7	-3	.	.
Cc1ccc(C(=O)COc2ccc3ccc(=O)oc3c2)cc1	-15	-5	1	-4	0	.	.
Cc1ccc(-c2nnc(SCC(=O)N/N=C/c3ccccc3C(=O)O)n2-c2ccc(C)cc2)cc1	5	-5	0	1	0	.	.
CSCCCNC(=O)CN1C(=O)C2CCCCN2C(=O)c2ccccc21 (stereo not given)	2	2	2	-3	0	.	.
CCNC(=O)c1cc2c(=O)n3cccc(C)c3nc2n(Cc2ccc(C)cc2)c1=N	i	-312	-287	-449	-6	.	.
CC(C)C[C@@H]1NC(=O)[C@H]2C[C@@]3(C)c4ccccc4N[C@H]3N2C1=O	-11	-10	-6	-6	0	.	.
COC(=O)[C@]12C[C@H](CC(=O)N3CCC(c4ccccc4)CC3)C(=O)N(Cc3cccc4ccccc34)C1=C[C@H](C(C)C)O[C@@H]2C1CC1	-2	4	1	-1	1	.	.

Bioassay records from PubChem BioAssay.
